The entries come from a sample that favours hits as a whole.
NPSR antagonist = qHTS Assay for Antagonists of the Neuropeptide S Receptor: cAMP Signal Transduction; Q6W5P4; Potency, µM (doses to about 38.3 µM), for inactives: at the highest dose activity change, negative = inhibition, usual class: inhibitors; AID 1461, 2008; 220,000 compounds, 1% hits; CHO-NPSR cells, cAMP TR-FRET, antagonist mode; note: nearly all actives have a fitted effect of over 50% in size
MBNL1 CUG block = qHTS Assay for Inhibitors of MBNL1-poly(CUG) RNA binding | 280,000 compounds, 0.036% hits | TR-FRET MBNL1-His/biotin-(CUG)12 binding, 665/545 ratio | Muscleblind-like protein 1 (Homo sapiens), Q9NR56 | Potency, µM (titrated, usually from 57.5 µM), inactives show top-dose activity change, negative = inhibition, most hits filed as inhibitors; active = well fitted inhibition curve with a large enough effect in the signal ratio, with a control signal flat, not every such curve was filed as active; inconclusive = small, poorly fitted or top-dose-only effect, or effect the other way, or a change in a side signal; inactive = no such curve, though single readings can be large or run the other way; the % refers to the signal ratio
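TR-FRET between His-tagged MBNL1 and biotin-(CUG)12 RNA, detected with Tb anti-His antibody (0.055 ng/ul) and streptavidin-XL665 (5 nM), 60 min at room temperature. Compounds titrated 92 nM to 58 uM; 665/545 nm ratio normalized to buffer and complex controls.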
Tb PFK block = qHTS Assay to Find Inhibitors of T. brucei phosphofructokinase; ATP-dependent 6-phosphofructokinase (Trypanosoma brucei brucei), O15648; T. brucei PFK, ADP-Glo luminescence; Potency, µM (doses to about 57.5 µM), for inactives: at the highest dose activity, negative = inhibition, actives largely listed as inhibitors; 330,000 compounds, 0.17% hits;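 note: 0% = uninhibited 1x PFK enzyme wells and -100% = no-enzyme wells; nearly all actives have a fitted effect of over 60% in size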
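PFK 1.25 nM, F6P 0.5 mM, ATP 0.1 mM, 0.1 M TEA pH 8.0, 5 mM MgCl2, 0.01% Tween20, 0.1% BSA; 45 min RT. ADP-Glo readout. qHTS titration up to 57 uM; curves fitted, compounds curve-classed.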
RGS12 GoLoco inh = qHTS Assay for Inhibitors of RGS12 GoLoco Motif Activity (Red Fluorophore); Guanine nucleotide-binding protein G(i) subunit alpha-1 (Homo sapiens), P63096; Gai1:RGS12 GoLoco peptide FP, rhodamine, 10 min; Potency, µM (series often up to 61.6 µM), for inactives: at the top dose activity, negative = inhibition, most hits filed as inhibitors; 230,000 compounds, 0.44% hits; AID 880, 2007; active = well fitted inhibition curve with a large enough effect, not every such curve was filed as active; inactive = no such curve, though single readings can be large or run the other way; note: nearly all actives have a fitted effect of over 30% in size
Target sequence (P63096 whole entry, looked up): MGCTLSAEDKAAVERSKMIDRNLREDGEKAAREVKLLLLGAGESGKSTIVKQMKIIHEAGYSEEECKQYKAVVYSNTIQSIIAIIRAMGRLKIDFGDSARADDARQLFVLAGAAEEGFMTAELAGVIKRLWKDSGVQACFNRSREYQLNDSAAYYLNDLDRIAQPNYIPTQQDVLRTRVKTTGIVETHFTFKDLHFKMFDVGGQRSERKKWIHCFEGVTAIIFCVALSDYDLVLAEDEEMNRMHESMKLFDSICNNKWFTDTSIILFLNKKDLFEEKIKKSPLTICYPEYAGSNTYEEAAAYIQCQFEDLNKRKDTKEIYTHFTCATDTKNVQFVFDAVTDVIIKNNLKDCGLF
IMPase Li cell = qHTS Assay for Identifying the Cell-Membrane Permeable IMPase Inhibitors: Potentiation with Lithium | 210,000 compounds, 0.35% hits | Potency, µM (top dose mostly 59.4 µM), for the others: at the highest dose activity, negative = IMPase inhibition, hits mostly inhibitors | CHO-M1 cells, IP1 TR-FRET (IP-One), carbachol + lithium | AID 1457, 2008;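 note: IP1 builds up when IMPase is blocked and the TR-FRET signal falls; plate controls were basal vehicle for no effect and high inhibitor control for full effect; nearly all actives have a fitted effect of over 50% in size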
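Lithium-sensitised IP1 accumulation assay; M1-expressing CHO cells treated 30 min at 37C with compound. Competitive antibody detection by time-resolved FRET followed a 10 min room-temperature lysis step.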
* hit, by the source's call; [ ] = dose if it differs, or a comment. Unless noted, calls come from the whole dose curve; as a rule, active = well fitted curve in the direction sought with a large enough effect; inconclusive = small, poorly fitted or top-dose-only effect, or another doubt; inactive = no such curve, though single readings can be large; an effect the other way counts as inactive or inconclusive. Unless noted, % is set by controls: 0 for no effect and ±100 for the full control effect; potency is the fitted concentration of half-maximal effect.

`C[n+]1ccc(/C=C/c2ccccc2O)c2ccccc21` gave NPSR antagonist 13µM*, MBNL1 CUG block inconclusive, Tb PFK block -17%, RGS12 GoLoco inh -47% and IMPase Li cell 41%.
`COc1cccc(CS(=O)(=O)c2nnnn2-c2ccccc2)c1` gave RGS12 GoLoco inh 5% and IMPase Li cell 16%.
Screening Cc1c(C(=O)N2CCCC2)c(S(=O)(=O)NCCc2ccccc2)c(C)n1C returned MBNL1 CUG block -2% and Tb PFK block -5%.
COc1ccc(C(=O)C2CCCN(C3Cc4ccccc4C3)C2)c(OC)c1 (stereo not drawn) was read as NPSR antagonist 0%, MBNL1 CUG block -1%, Tb PFK block 1%, RGS12 GoLoco inh 3% and IMPase Li cell 0%.
CCc1cc(=O)oc2cc(C)cc(O)c12 was read as NPSR antagonist 11%[46.1 µM], MBNL1 CUG block 131%, Tb PFK block 1%, RGS12 GoLoco inh 3% and IMPase Li cell 3.2µM*.
CCCC(=O)Nc1ccc2nc(SCC(=O)Nc3ccc(N4CCOCC4)c(Cl)c3)sc2c1 was read as NPSR antagonist -25%[46.1 µM], MBNL1 CUG block -5%, Tb PFK block -3%, RGS12 GoLoco inh 4.5µM* and IMPase Li cell 16%[38.3 µM].
COCCNC(=O)c1cc(-c2cccnc2)nc2ccc(Br)cc12 was read as NPSR antagonist 5%[46.1 µM], MBNL1 CUG block 43%, Tb PFK block 4%, RGS12 GoLoco inh 4% and IMPase Li cell 11µM*.
`COc1ccc(NC(=O)CCSc2ccc3ccccc3n2)cc1` gave NPSR antagonist -17%, Tb PFK block -4%, RGS12 GoLoco inh 1% and IMPase Li cell -15%.
For CCN(CC)Cc1c(O)c(Cl)cc2c3c(c(=O)oc12)CCCC3 the results were NPSR antagonist -2%[46.1 µM], MBNL1 CUG block inconclusive, Tb PFK block 2%, RGS12 GoLoco inh -13% and IMPase Li cell 13µM*.
For COc1ccc(CNC(=O)COC(=O)c2cc(-c3ccc(Cl)s3)nc3ccccc23)cc1 the results were NPSR antagonist 10µM*, MBNL1 CUG block inconclusive, Tb PFK block 5%, RGS12 GoLoco inh -3% and IMPase Li cell 10µM*.
For COc1ccc(Oc2ncc3nc(-c4ccc(OC)cc4)c(=O)n(C)c3n2)cc1 the results were RGS12 GoLoco inh 3% and IMPase Li cell -6%.
Screening CC(=O)C1=C(C)NC(SCC(=O)c2cc(Cl)ccc2Cl)=C(C#N)C1c1ccco1 (stereo not drawn) returned NPSR antagonist 10µM*, MBNL1 CUG block 9%, Tb PFK block 7%, RGS12 GoLoco inh 50% and IMPase Li cell -1%[38.3 µM].
COC(=O)[C@]12C(=O)NC[C@H](CN1c1ccc(C(F)(F)F)cc1)N2C was read as Tb PFK block 0%.
Screening Cc1ccc(C)c(NC(=O)COC(=O)c2c(C)nn(-c3ccccc3)c2C)c1 returned Tb PFK block -2%.
For Cc1ccc(S(=O)(=O)N2[C@@H](c3ccc(Cl)cc3)C(C(=O)O)=CC[C@H]2c2ccc(Cl)cc2)cc1 the results were Tb PFK block -20%.
Screening O=C(CSc1ccc2nnc(-c3ccc(F)cc3)n2n1)NCC1CCCO1 (stereo not drawn) returned NPSR antagonist 3%[46.1 µM], MBNL1 CUG block 1%, Tb PFK block -2%, RGS12 GoLoco inh 10% and IMPase Li cell 25µM*.
Screening O=C(Cn1cnc2sc(-c3ccccc3)cc2c1=O)NCCc1ccccc1 returned NPSR antagonist -15%[46.1 µM], MBNL1 CUG block 10%, Tb PFK block 4%, RGS12 GoLoco inh 3% and IMPase Li cell 28µM*.
For COc1ccccc1-c1n[nH]c(=S)o1 the results were NPSR antagonist 26%[46.1 µM], MBNL1 CUG block 24%, Tb PFK block 2%, RGS12 GoLoco inh -2% and IMPase Li cell inconclusive.

Screening results: PubChem, National Center for Advancing Translational Sciences (NCATS)
